# Hits are enriched below; roughly 2.8% of the tested compounds scored in any of these assays.
# POLI inh: blocks human DNA polymerase iota activity. Q9UNA4. Pol iota fluorescent replication assay, 10 min. Potency, µM (titrated, usually from 115 µM), for inactives: top-dose activity, negative = inhibition, actives largely listed as inhibitors. 390,000 compounds, 1% hits. AID 588590; note: potency is the fitted concentration of half-maximal effect
#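 Pol iota at 10 nM preincubated 15 min with compounds at room temperature; reaction started with fluorescent substrate, 50 nM final. Fluorescence read kinetically at 0 and 10 min; buffer-only wells as negative control.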
# PI5P4Ka inh: PI5P4K alpha (human) kinase inhibition; PI5P4Kalpha enzyme, ADP-Glo luminescence, 60 min; stronger effect = lower value; max response, %; 330,000 compounds, 1.2% hits; AID 652105; active = max response of -50% or lower; inconclusive = between -30% and -50%; inactive = -30% or higher; note: value at the top dose of about 77 µM; % is set by controls: 0 for no effect and ±100 for the full control effect
#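 Luminescence from ADP-Glo served as readout of PI5P4Kalpha activity in a qHTS format. Reaction: enzyme, substrate, compound, ATP at 5 microM final, 60 min at RT.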
# Pol kappa inh-1: inhibitors of human DNA polymerase kappa; Q9UBT6; purified Pol kappa, fluorescent DNA synthesis assay, 10 min; Potency, µM (titrated, usually from 107 µM), without a hit: top-dose activity, negative = inhibition, hits mostly inhibitors; 400,000 compounds, 0.53% hits; note: potency is the fitted concentration of half-maximal effect; % is set by controls: 0 for no effect and ±100 for the full control effect
#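 First, compounds were pin-transferred onto 10 nM Pol kappa. After 15 min at room temperature, substrate was added to 50 nM final. Fluorescence was then measured kinetically at 0 and 10 min.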
# Pol eta inh-1: blocks human DNA polymerase eta activity; recombinant Pol eta, fluorescent DNA replication assay; 390,000 compounds, 1.2% hits; AID 588591; Potency, µM (doses to about 114 µM), for inactives: at the highest dose activity change, negative = inhibition, hits mostly inhibitors; note: potency is the fitted concentration of half-maximal effect; % is set by controls: 0 for no effect and ±100 for the full control effect
#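 Pol eta (10 nM) was preincubated with compounds for 15 min at room temperature, after which fluorescent replication substrate (50 nM final) was added to start the reaction. Fluorescence was read kinetically at 0 and 10 min.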
# POLB inh: inhibitors of human DNA polymerase beta; Potency, µM (series often up to 114 µM), for the others: at the top dose activity change, negative = inhibition, hits mostly inhibitors; P06746; 340,000 compounds, 1.3% hits; Pol beta primer extension/strand displacement, fluorescence kinetic; AID 485314; note: potency is the fitted concentration of half-maximal effect; % is set by controls: 0 for no effect and ±100 for the full control effect
#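 Values derive from four-parameter Hill fits of normalized kinetic data: reads at 0 and 10 min following addition of 50 nM substrate to 10 nM Pol beta preincubated 15 min with compound.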
# WRN helicase inh: blocks human WRN helicase; Q14191; WRN helicase unwinding, fluorescent forked duplex, kinetic; Potency, µM (doses to about 114 µM), inactives show top-dose activity change, negative = inhibition, most hits filed as inhibitors; 360,000 compounds, 0.46% hits; note: potency is the fitted concentration of half-maximal effect; % is set by controls: 0 for no effect and ±100 for the full control effect; nearly all actives have a fitted effect of over 55% in size
#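 Kinetic fluorescence helicase assay: unwinding of a quenched forked DNA duplex (100 nM final) with 2 mM ATP final raises red fluorescence (525/598 nm). Compounds sat 15 min at room temperature with 20 nM WRN beforehand.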
# GALK confirm: galactokinase (human) inhibition, confirmation; shares compounds with Pol eta inh-1; purified GALK, Kinase-Glo ATP depletion luminescence; Potency, µM (series often up to 115 µM), inactives show at the top dose activity, negative = inhibition, usual class: inhibitors; 150 compounds, 70% hits
# Redox cycling: generates H2O2 by redox cycling, flagging GALK artifacts | shares compounds with Pol eta inh-1 | Phenol red-HRP H2O2 redox cycling, absorbance 600 nm | Potency, µM (top dose mostly 115 µM), for inactives: top-dose activity change, negative = H2O2 signal, actives largely listed as inhibitors | 150 compounds, 40% hits
# HEK293 tox: HEK-293 cytotoxicity, GALK inhibitor secondary | shares compounds with Pol eta inh-1 | HEK-293 viability, ATP luminescence (CellTiter-Glo), 24/48 h | Potency, µM (titrated, usually from 46.1 µM), for the others: at the top dose activity change, negative = cytotoxicity, hits mostly inhibitors | 170 compounds, 10% hits; note: potency is the fitted concentration of half-maximal effect; % is set by controls: 0 for no effect and ±100 for the full control effect
# Pol kappa inh-2: Pol kappa (human) inhibition, cherry-pick confirmation | purified Pol-kappa, fluorescent strand-displacement substrate | Potency, µM, most hits filed as inhibitors | shares compounds with Pol eta inh-1 | 920 compounds, 76% hits | AID 720501; note: potency is the fitted concentration of half-maximal effect
# Pol eta inh-2: confirmation of human DNA polymerase eta inhibitors; AID 720502; Pol eta primer extension, TAMRA/BHQ fluorescence, 10 min; shares compounds with Pol eta inh-1; 2,600 compounds, 64% hits; Potency, µM, usual class: inhibitors; note: potency is the fitted concentration of half-maximal effect
# * = called active by the depositor; ? = inconclusive; . = not tested or not shown; [ ] = dose if it differs, or a comment. Unless noted, calls come from the whole dose curve; as a rule, active = well fitted curve in the direction sought with a large enough effect; inconclusive = small, poorly fitted or top-dose-only effect, or another doubt; inactive = no such curve, though single readings can be large; an effect the other way counts as inactive or inconclusive.
SMILES,POLI inh,PI5P4Ka inh,Pol kappa inh-1,Pol eta inh-1,POLB inh,WRN helicase inh,HEK293 tox,others
NNc1nccc(Nc2ccccc2C(=O)O)n1,?,-54*,?,13µM*,?,?,.,Pol eta inh-2=?
O=C(CCc1nnc2ccc(NCc3ccco3)nn12)Nc1ccccn1,20%,-24,5%,28µM*,?,-3%[11.6 µM],.,Pol eta inh-2=?
Cc1ccc(C(=O)Nc2nc(-c3ccco3)c(-c3ccco3)s2)o1,?,?,-31%,14µM*,.,?,.,Pol kappa inh-2=15*;Pol eta inh-2=60*
NC(=O)COC(=O)c1ccc(S(=O)(=O)NCc2ccco2)cc1,14µM*,-12,?,35µM*,?,-28%,.,Pol eta inh-2=?
COc1ccc(S(=O)(=O)CC(=O)c2cc3cc(Br)ccc3oc2=O)cc1,13µM*,-75*,?,28µM*,10µM*,?,.,Pol eta inh-2=?
Cc1cc(C)cc(C(=O)C[n+]2cccc(Br)c2)c1,-5%,.,-1%,.,.,.,.,
CCN1CCN(C(=O)c2sc3nc(C)nc(N4CCC(C)CC4)c3c2C)CC1,6%,-1,-7%,-16%,-11%,-10%,.,
O=C(c1c(F)c(F)c(F)c(F)c1F)N1CCN(Cc2ccc3c(c2)OCO3)CC1,-24%,2,11%,-4%,.,-5%,.,
O=C1CSC(=S)N1c1cccnc1,?,.,-15%,2%,7%,-8%[57.1 µM],.,
CCC(C)(C)NC(=O)CN(C(=O)CCC(=O)Nc1nccs1)c1ccc(C)cc1,47%,5,9%,-18%,96%,3%,.,
COc1ccc([C@H]2C[C@H](O)C[C@@H](CCn3cc(-c4ccccc4)nn3)O2)cc1,.,5,.,.,.,-7%,.,
Cc1cc(C(=O)O)c(C)n1-c1ccccc1,3%,-1,-7%,9%,6%,-2%,.,
COc1ccccc1NC(=S)NNC(=O)c1ccccc1Br,-11%,-12,-7%,-15%,7%,2%,.,
NC(=O)[C@@H]1CCCN1Cc1nc(-c2cccs2)no1,183%,-5,0%,9%,2%,8%,.,
CCCN1CCN(c2nnc(-n3cccc3C(=O)Nc3ccccc3C(F)(F)F)s2)CC1,14%,.,0%,-14%,-5%,.,.,
C/C(=N\NC(=O)c1ccc(C)cc1C)c1ccc2c(c1)OCO2,6%,3,-11%,-12%,14%,-7%,.,
COc1ccc(-c2cc(-c3ccccc3)c(C#N)c(SCC(=O)O)n2)cc1,-14%,4,1%,-14%,.,8%,.,

# Bioassay records: PubChem BioAssay, National Center for Advancing Translational Sciences (NCATS)
